PubChem BioAssay AID697 (Columbia University Molecular Screening Center, 2007)
In all, about 96,000 compounds went through this assay and about 100 (0.1%) were called active. The full list was thinned out, with actives kept by preference. Unmarked numbers belong to inactive results.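 The calls were made as follows: active = activation at 2 µM above a set limit, the mean plus 5 SD (cut at about 37% in these data); inactive = the rest.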

The molecules below were run against Tyrosine-protein phosphatase non-receptor type 22 (Homo sapiens) (UniProt Q9Y2R2) (assay: LYP phosphatase activators, primary screen, biochemical, DiFMUP fluorescence, 2 µM (AID 697)). Settings: recombinant LYP, at 2 µM, stronger effect = higher value, 0 = plate median, 100 = signal doubled.
Tyrosine-protein phosphatase non-receptor type 22 (Homo sapiens), sequence (Q9Y2R2 whole entry, looked up): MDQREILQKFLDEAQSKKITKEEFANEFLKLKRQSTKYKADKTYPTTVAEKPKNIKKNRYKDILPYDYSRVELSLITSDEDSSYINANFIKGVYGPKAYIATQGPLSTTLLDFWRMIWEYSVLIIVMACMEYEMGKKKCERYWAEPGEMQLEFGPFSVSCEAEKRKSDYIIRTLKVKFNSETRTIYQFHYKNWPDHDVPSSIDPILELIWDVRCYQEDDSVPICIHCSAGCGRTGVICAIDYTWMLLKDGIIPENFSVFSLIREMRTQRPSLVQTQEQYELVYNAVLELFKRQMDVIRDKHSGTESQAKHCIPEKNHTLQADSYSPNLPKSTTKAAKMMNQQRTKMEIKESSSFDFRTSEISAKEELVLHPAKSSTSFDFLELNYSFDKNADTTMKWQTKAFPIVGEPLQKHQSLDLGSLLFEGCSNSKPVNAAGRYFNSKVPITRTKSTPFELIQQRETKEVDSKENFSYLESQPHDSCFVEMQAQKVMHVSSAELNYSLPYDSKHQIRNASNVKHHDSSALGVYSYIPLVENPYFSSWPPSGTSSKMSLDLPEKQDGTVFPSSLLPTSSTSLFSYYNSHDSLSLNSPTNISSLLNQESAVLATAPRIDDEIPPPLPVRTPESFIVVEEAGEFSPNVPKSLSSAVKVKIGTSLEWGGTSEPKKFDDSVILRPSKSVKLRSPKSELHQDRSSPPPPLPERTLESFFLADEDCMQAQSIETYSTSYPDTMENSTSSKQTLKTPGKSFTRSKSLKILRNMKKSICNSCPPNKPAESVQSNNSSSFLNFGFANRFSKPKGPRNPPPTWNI
With CC(C)(C)NC(=O)Cn1c(SCC(=O)Nc2nccs2)nc2ccccc21 the activation was 8%.
With Cc1ccc(N2C(=O)CC(Sc3ncn[nH]3)C2=O)cc1 (stereo not given) the activation was -8.7%.
For COc1ccc(NS(=O)(=O)c2ccc(NC(=S)NC(=O)CC(C)C)cc2)cc1, the activation was 4.5%.
Work on Cc1ccc(S(=O)(=O)/N=C(\CN2CCOCC2)N2CCOCC2)cc1 yielded an activation of -1.4%.
In the case of Cc1c(Nc2cc(N3CCCC(C)C3)c3nonc3c2[N+](=O)[O-])c(=O)n(-c2ccccc2)n1C (stereo not given), the activation is reported as 3.1%.
With CC1=CC(=O)C=CC1(C)C(Cl)(Cl)Cl (stereo not given) the activation was 3.7%.
Cc1ccc(-c2nn(-c3ccccc3)cc2/C=N/NC(=O)c2ccc3c(c2)OCO3)cc1 showed an activation of -4.4%.
For CCn1c(-c2ccoc2C)n[nH]c1=S, the activation was 7.5%.
With CCc1ccc(C2C(C#N)=C(N)Oc3n[nH]c(CC(=O)OC)c32)cc1 (stereo not given) the activation was 5.3%.
In the case of CN(C)C(=O)c1cc(Br)ccc1Cl, the activation is reported as -3.6%.
CCCCCOC(=O)c1ccc(N2C(=O)C3C4C=CC(C4)C3C2=O)cc1 (stereo not given) was tested, and the activation was 12.4%.
With COC(=O)c1cccc(N(C(=O)c2ccco2)C(C(=O)NC2CCCC2)c2ccco2)c1 (stereo not given) the activation was 6.5%.
With CCCCCCc1cc2cc(-c3nnc(-c4cccc(OC)c4)o3)c(=O)oc2cc1O the activation was -30.3%.
Molecule CCn1c(O)c2ccc(C(=O)N=NC(=O)c3cccnc3)cc2c1O has an activation of 0.7%.
Work on CC(C)(CCl)C(=O)Nc1ccc(Sc2ccc(F)cc2)cc1 yielded an activation of 1.3%.
In the case of N#CCCn1ncc2ccccc21, the activation is reported as 44.2% (active).
With FC(F)(F)c1nc2ccccc2nc1N/N=C/c1ccc(Cl)cc1 the activation was 5.5%.
O=C(CN1CCN(c2ccc(Cl)cc2)CC1)N1CCCC1 showed an activation of -12%.
For CC(=O)N/C(=C/c1ccc(Cl)cc1)C(=O)NCCc1c[nH]c2ccccc12, the activation was -3%.
CCN(CC)C(=O)CC1(c2ccccc2OC)CCOC(C(C)C)C1 (stereo not given) gave an activation of 4.3%.
For Cc1ccc(C2=CSC3=NS(=O)(=O)CCN23)cc1C, the activation was -4.4%.
N#CCSc1nc2ccc(N3CCOCC3)cc2c(=O)n1CCc1ccccc1 gave an activation of 3.3%.
For N#Cc1ccc(Oc2cc(C(F)(F)F)nc(-c3ccccn3)n2)cc1, the activation was -2.8%.
Molecule O=C(CCNS(=O)(=O)c1ccccc1C(F)(F)F)NCc1ccc2c(c1)OCO2 has an activation of 13.9%.
O=C(Nc1ccccc1)OCc1cn(-c2ccc(Cl)cc2)nn1 was tested, and the activation was -1.5%.
O=C(CSCc1ccc([N+](=O)[O-])cc1)Nc1cccc(C(=O)Nc2ccccc2C(=O)O)c1 gave an activation of 1.6%.
CC(C)NC(=O)c1ccccc1S(=O)c1ccccc1C#N (stereo not given) showed an activation of 4%.
Molecule CCOc1ccccc1C(=O)NC1CC2CCCC(C1)N2Cc1ccccc1 (stereo not given) has an activation of -12.3%.
COC(=O)c1ccccc1Sc1c(/C=N/OCc2ccc(Cl)cc2)c(C(F)(F)F)nn1C gave an activation of -3.5%.
Work on O=C(CN1C(=O)NC(Cc2ccccc2)(Cc2ccccc2)C1=O)NCC1CCCCC1 yielded an activation of 0.3%.
COc1ccc(OC)c(-n2nnnc2SCC(=O)Nc2cc(C)ccc2OC)c1 showed an activation of 2.6%.
CCOC(=O)C1=C(c2ccccc2)N=C2SCC(=O)N2C1c1ccc(O)c(OC)c1 (stereo not given) was tested, and the activation was 6.1%.
Work on CO/N=C/c1ccc(N2CCN(C(=O)c3cccc(Cl)c3)CC2)c([N+](=O)[O-])c1 yielded an activation of -0.2%.
OC(COc1ccc2ccccc2c1)Cn1cncn1 (stereo not given) gave an activation of -5.7%.
COc1ccc(CCN(C(=O)COc2ccccc2)c2nc(-c3ccccc3)cs2)cc1OC showed an activation of -13.3%.
O=C(NC1CCC(O)CC1)c1ccc(S(=O)(=O)NCc2ccco2)cc1 (stereo not given) showed an activation of 8.1%.
Cc1ccccc1-n1c(C)cc(/C=C2\NC(=O)NC2=O)c1C showed an activation of 12.1%.
Work on O=C(c1ccccc1)c1cc(-c2ccccn2)c(N2CCOCC2)s1 yielded an activation of 6.1%.
Work on Cc1noc(C)c1C(=O)N1CCOCC1 yielded an activation of 33%.
O=C(O)C1CC=CCC1C(=O)Nc1ccccc1C(=O)N1CCN(c2ccccc2)CC1 (stereo not given) was tested, and the activation was -3.2%.
Cc1sc(NC(=O)C2C3CCC(O3)C2C(=O)O)c(C(=O)OC(C)C)c1-c1ccc(Cl)cc1 (stereo not given) was tested, and the activation was -4.2%.
For O=C(Cc1ccc2c(c1)CCCC2)Nc1ccccc1Cl, the activation was 5.5%.
Molecule N/C(=N\OC(=O)c1cc(-c2ccccc2)nc2ccccc12)c1ccncc1 has an activation of -7.1%.
COc1cc(N2CCCC2)c(OC)cc1/C=C(/C#N)c1cccc(Br)c1 gave an activation of -2.3%.
For CCOC(=O)CNC(=O)CSc1nc2cccnc2n1CC, the activation was -4.9%.
For CC1(C)CCc2nc(SCc3ccccc3)c(C#N)cc2C1, the activation was 7.1%.
COCCn1c(=S)[nH]c2cc(C(=O)NCCc3ccc(OC)c(OC)c3)ccc2c1=O was tested, and the activation was -10.7%.
For O=C(/C=C/c1ccc(Cl)cc1Cl)c1cccnc1, the activation was 2.2%.
For COc1cc(C)c(C(C)C)cc1S(=O)(=O)n1ccnc1, the activation was 9.7%.
CCN(CC)C(=O)CSc1nc2ccccc2o1 gave an activation of 8.6%.
Work on CCOC(=O)C(=CNc1cccc(C)n1)C(=O)OCC yielded an activation of 6.8%.
In the case of O=C(CCN1C(=O)c2ccccc2C1=O)Nc1cccc(F)c1, the activation is reported as 7.2%.
For FC(F)(F)c1cnc(Oc2ccccc2-c2nnc(-c3ccc(Cl)cc3)o2)c(Cl)c1, the activation was 4.7%.
C/C(=N/NC(=O)c1ccc(NC(=O)c2ccc(F)cc2)cc1)c1ccccc1 showed an activation of -1.9%.
COC(=O)CSc1nc2c(c(C3CC=CCC3)c1C#N)CCC2 (stereo not given) was tested, and the activation was -5.9%.
In the case of O=C(NN1C(=O)C2C3C=CC(C4CC34)C2C1=O)c1ccc(Cl)cc1 (stereo not given), the activation is reported as 3.3%.
With C=CCN(C(=O)Nc1ccc2oc(C)nc2c1)c1ccccc1 the activation was -7.1%.
O=C(Nc1ccc(Br)cc1)C1CCC(=O)N1Cc1ccccc1Cl (stereo not given) gave an activation of -2.1%.
Cc1nn(Cc2ccccc2)c2c1C(c1ccccc1)C(C#N)=C(N)O2 (stereo not given) gave an activation of -7.2%.
With CCC(C)NC(=O)c1ccccc1NC(=O)c1ccccc1N(C)S(C)(=O)=O (stereo not given) the activation was 0.7%.
For CCCCCc1ccc(-c2ccc(C(=O)O)cc2)nc1, the activation was -8.9%.
O=C(/C=C/c1cccs1)c1cc(Cl)ccc1OC(=O)N1CCOCC1 was tested, and the activation was 2.4%.
O=C(Cc1c(O)c2ccccc2[nH]c1=O)NCc1ccccc1 gave an activation of 3.6%.
Work on C=CCn1c(SCCOc2ccc(OC)cc2)nnc1C(NC(=O)c1ccc(OC)cc1)C(C)C (stereo not given) yielded an activation of -4.5%.
With Cc1cc(C)c2c(-n3cccc3)c(C(=O)NNS(=O)(=O)c3ccc(F)cc3)sc2n1 the activation was -0.7%.
Molecule COc1ccc(CNc2ccc3c(c2)CCC3)cc1OC has an activation of -10.3%.
CC(=O)C1=C(C)NC(C)=C(C(C)=O)C1c1cn(-c2ccccc2)nc1-c1cccs1 showed an activation of -3.9%.
N#Cc1ccccc1CN1C(=O)S/C(=C/c2cccn2-c2cccc(C(=O)O)c2)C1=O was tested, and the activation was -30.2%.
Cc1ccc(NC(=O)CN2CCc3ccccc3C2)cc1 showed an activation of -4.9%.
For Cc1nc(NC2=NC(C(=O)Nc3ccc(Cl)cc3)CC(=O)N2)nc2ccccc12 (stereo not given), the activation was -2.8%.
Molecule Cc1ccc(S(=O)(=O)N2CCC(C(=O)NCC3CCCO3)CC2)cc1 (stereo not given) has an activation of 0.4%.
In the case of COc1cccc2cc(C(=O)N3CCN(C(=O)c4ccccc4)CC3)c(=O)oc12, the activation is reported as 17.4%.
For Cc1noc(C)c1CSCC(=O)Nc1nc2ccc(Oc3ccccc3)cc2s1, the activation was 1.8%.
COc1ccc(OC(C)C(=O)Nc2cccnc2)cc1 (stereo not given) gave an activation of 6.9%.
CCCc1nc2ccccc2c(C(=O)OCC(=O)c2ccc3c(c2)NC(=O)CO3)c1CC gave an activation of 3.9%.
Cc1cc(Nc2ccccc2)n(CCC#N)n1 showed an activation of -4.9%.
COc1ccc(N(CC(=O)N/N=C/c2cccc3c2OCCO3)S(=O)(=O)c2ccc(NC(C)=O)cc2)cc1 gave an activation of 7.5%.
With CCC(C)NC(=O)c1cc(Cl)ccc1OC (stereo not given) the activation was 7%.
In the case of COc1ccccc1C(=O)Nc1ccc(NC(=O)c2ccco2)c(C)c1, the activation is reported as 7.2%.
CCn1nccc1C(=O)Nc1ccc(S(=O)(=O)NC23CC4CC(CC(C4)C2)C3)cc1 showed an activation of 4.2%.
Work on CCOC(=O)Cn1c(-c2cccnc2Cl)nc2ccccc21 yielded an activation of 15.2%.
CS(=O)(=O)N(CC(=O)N1CCN(Cc2ccccc2)CC1)c1ccc2c(c1)OCCO2 gave an activation of -3.3%.
With COC(=O)CSc1nc(C)c2ccc(OC)cc2n1 the activation was -3.9%.
Molecule COc1cccc(C(=O)Nc2ccc(NC(=O)c3ccco3)cn2)c1 has an activation of 6.7%.
Work on Cc1cc(-c2cccs2)nc(-n2cccc2)n1 yielded an activation of 3.4%.
Work on COc1ccc(N(CC(=O)NC2CCCCC2)C(=O)CNC(=O)c2ccco2)c(OC)c1 yielded an activation of 9.4%.
In the case of COc1ccc(C(=O)Cc2cnn(-c3ccccc3)c2)c(O)c1, the activation is reported as -3%.
C=CCNC(=O)c1cc2nc(C3CC3)cc(C(F)F)n2n1 gave an activation of -5.5%.
For O=C(COC(=O)c1ccccc1SCC(=O)NC1CCCCC1)NC1CCCCC1, the activation was -5.6%.
In the case of CC(C)C(=O)Nc1nnc(Sc2ccc(N(C)C)cc2)s1, the activation is reported as -2.7%.
In the case of Cc1ccn(C(CC(=O)c2ccc(Br)cc2)C(=O)O)n1 (stereo not given), the activation is reported as -7.9%.
In the case of COc1cccc(N(CC(=O)NCCSc2ccccn2)S(C)(=O)=O)c1, the activation is reported as -4.5%.
For O=C(NC1CCCC1)C(c1ccccn1)N(C(=O)c1csnn1)C1CCCC1 (stereo not given), the activation was -2.6%.
For Cc1cc(C)n2nc(C(=O)NC(C)(C)C)nc2n1, the activation was 3.4%.
In the case of N#CCCn1cnc2ccccc21, the activation is reported as 2%.
